Here are results for 36 compounds from ChEMBL document CHEMBL3433997, “St. Jude Leishmania screening dataset” (2016).

Holding throughout (format): functional
Test [1] deals with Solute carrier family 2, facilitated glucose transporter member 1 (Homo sapiens) (UniProt P11166). As to the kind of experiment: ST_JUDE_LEISH: Cytotoxicity at 2uM final concentration against transgenic Leishmania Mexicana promastigotes LmGLUT1 that are glucose transport deficient and complemented with the human glucose transporter GLUT1. Activity is measured by DNA content using SYBR green in vitro.
Solute carrier family 2, facilitated glucose transporter member 1 (Homo sapiens), sequence (P11166 whole entry): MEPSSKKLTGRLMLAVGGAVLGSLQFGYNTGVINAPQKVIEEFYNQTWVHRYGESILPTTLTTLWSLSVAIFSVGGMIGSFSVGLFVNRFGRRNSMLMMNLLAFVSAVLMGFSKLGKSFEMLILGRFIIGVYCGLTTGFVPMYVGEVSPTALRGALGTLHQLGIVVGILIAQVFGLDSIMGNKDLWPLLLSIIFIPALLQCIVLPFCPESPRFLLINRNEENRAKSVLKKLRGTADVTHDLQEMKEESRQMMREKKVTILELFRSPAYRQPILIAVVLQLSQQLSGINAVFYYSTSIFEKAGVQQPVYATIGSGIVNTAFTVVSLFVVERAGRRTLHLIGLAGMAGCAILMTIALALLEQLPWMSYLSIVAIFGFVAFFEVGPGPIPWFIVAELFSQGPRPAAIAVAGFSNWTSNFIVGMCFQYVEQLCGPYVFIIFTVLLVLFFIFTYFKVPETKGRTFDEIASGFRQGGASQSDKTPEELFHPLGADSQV

The target of test [2] is Hexose transporter 1 (Plasmodium falciparum) (UniProt O97467). As to the kind of experiment: ST_JUDE_LEISH: Cytotoxicity at 2uM final concentration against transgenic Leishmania Mexicana promastigotes LmPfHT that are glucose transport deficient and complemented with the Plasmodium falciparum hexose transporter. Activity is measured by DNA content using SYBR green in vitro.

The target in test [3] is Glucose transporter (Leishmania mexicana) (UniProt O61059). Description: ST_JUDE_LEISH: Cytotoxicity at 2uM final concentration against transgenic Leishmania Mexicana promastigotes LmGT2 that are glucose transport deficient and complemented with the L. Mexicana glucose transporter 2. Activity is measured by DNA content using SYBR green in vitro.

The term inhibition denotes the relative decrease from the control value, in per cent. Consider `CCN(c1ccc(O)c(CN2CCCCC2)c1)c1ccc([N+](=O)[O-])cn1`, for which the inhibition in test [1] was 2.79%; in test [2] it was 1.08%; in test [3] it was 0.72%.
In the case of `Nc1nc(N)c2c(ccn2Cc2cc3c(cc2Cl)OCO3)n1`, the inhibition came out at 4.12% in test [1], 2.86% in test [2] and 10.5% in test [3].
The corresponding values for `COc1ccccc1CCNc1nc(C)cc(N[C@@H](CC(C)C)C(=O)Nc2ccccc2)n1` are 4.84%, 6.02% and -0.58%.
With `CCOC(=O)c1ccc(NC(=O)c2ccccc2C(=O)O)cc1`, the inhibition in test [1] was 0.53%; in test [2], 1.23%; in test [3] it was -0.02%.
For `COC(=O)[C@@H](NC(=O)[C@H](Cc1ccc(OC)c(OC)c1)Nc1ccc(C#N)c2ccccc12)c1ccc(O)cc1`, in that order: 10.1%, 16.6% and 6.41%.
With `CC(=O)Nc1ccc(C(=O)Nc2cccc(-c3ccc(-c4nc5cc(F)ccc5[nH]4)cc3)c2)cn1`, the figures for the inhibition in test [1], in test [2] and in test [3] were -1.01%, 2.17% and 0.38%, respectively.
For `COc1cc(CCNC(=N)/C=C/c2ccc(Cl)cc2)ccc1Cl`, in that order: 2.51%, 2.01% and -0.39%.
For `COc1c(C2CCN(CCCCNC(=O)c3ccc(-c4ccc(Cl)cc4)c(OCC(N)=O)c3)CC2)ccc2c1CCCC2`, in that order: 4.52%, 3.3% and 5.11%.
As for `COc1ccc2nccc([C@@H](O)CN3CCC(NC(=O)C(c4cc5ccccc5o4)N4CCN(c5ccccc5)CC4)CC3)c2c1` (stereo partly drawn), the results for the inhibition in test [1], in test [2] and in test [3] were 5.51%, 2.83% and 2.54%, respectively.
For `Nc1ncc(-c2ccc3[nH]ccc3c2)c2ccc(-c3ccncc3)cc12`, in that order: 10%, 10.2% and 9.5%.
For `O=C(NCc1ccc(Cl)c(Cl)c1)[C@H]1CNCCN1C(=O)c1ccccc1`, in that order: 2.83%, 1.69% and 2.44%.
The corresponding values for `O=C(Nc1ccc(Cl)cc1)Nc1cccc(-c2cccc(-c3nc4ccccc4[nH]3)c2)c1` are 1.17%, 0.33% and -0.65%.
Turning to `COc1ccc2cc(-c3nc(-c4c(Cl)cccc4Cl)[nH]c3-c3ccnc(NCCCN4CCCCC4C)c3)ccc2c1` (stereo not drawn), the figures for the inhibition in test [1], in test [2] and in test [3] were 0.59%, -0.07% and 0.19%, respectively.
With `Cc1ccc(NC(=O)NC2CCN(CCCCCNC(=O)C3CC3c3ccc(Cl)c(Cl)c3)CC2)cc1` (stereo not drawn), the inhibition in test [1] was -4.5%; in test [2] it was -2.29%; in test [3], -3.29%.
For `Cc1ccc2nc(C)n(C3CCN(C(=O)Cc4ccc(F)c(F)c4)CC3)c2c1`, the inhibition stood at 2.56% in test [1], 2% in test [2] and 2.78% in test [3].
For `O=C(NCc1cccc(C(F)(F)F)c1)C1CCCN(C(=O)c2ccc(O)c(-c3ccc(Cl)c(Cl)c3)c2)C1` (stereo not drawn), in that order: 3.46%, 2.95% and 3.95%.
For `COc1ccccc1C1CCN(C2CCC(NC(=O)/C=C/c3cc(C(F)(F)F)cc(C(F)(F)F)c3)CC2)CC1` (stereo not drawn), in that order: -3.08%, -0.91% and -2.77%.
The corresponding values for `O=C(Nc1cccc(-c2ccc(-c3nc4cc(C(F)(F)F)ccc4[nH]3)s2)c1)c1ccncc1` are 8.37%, 8.56% and 7.24%.
With `CCCCc1cc(NCc2ccncc2)nc(Nc2ccccc2)n1`, the inhibition in test [1] amounted to 13.6%; in test [2], 6.01%; in test [3], 4.07%.
For `CC(C)N1CCN(C(=O)c2ccc(CNCCCN3CCN(c4cccc(Cl)c4Cl)CC3)o2)CC1`, the results for the inhibition in test [1], in test [2] and in test [3] were -2.44%, -1.41% and -1.3%, respectively.
The corresponding values for `N#CCCN1CCN(Cc2ccc(-c3ccc(-c4nc5cc(F)ccc5[nH]4)s3)cc2)CC1` are 5.49%, 0.84% and 4.14%.
Regarding `O=C(CC(=O)C(F)(F)F)c1ccccc1[N+](=O)[O-]`, the inhibition in test [1] is 0.17%; in test [2], 3.36%; in test [3], -1.14%.
In the case of `COc1cccc(C(=O)Nc2ccc(-c3nc4ccccc4[nH]3)cc2)c1`, the inhibition in test [1] came to 3.48%; in test [2] it was 1.76%; in test [3], 0.31%.
For `OC(CNc1ccnc(Nc2ccc(Cl)cc2)n1)c1cccc(C(F)(F)F)c1` (stereo not drawn), in that order: 1.93%, 2.79% and 0.49%.
For `CN(C(=O)/C=C/c1cc(C(F)(F)F)ccc1F)C1CCN(CCCCCNC(=O)/C=C/c2ccc(Cl)c(Cl)c2)C1` (stereo not drawn), in that order: 0.02%, 1.48% and 1.37%.
The corresponding values for `CCOC(=O)c1[nH]c2ccc(F)cc2c1NC(=O)CN1CCN(c2cccc(C(F)(F)F)c2)CC1` are 0.03%, 0.43% and -2.97%.
With `CCC1(CC)NC(N)=NC(=N)N1OCc1ccc(Cl)c(Cl)c1`, the inhibition in test [1] amounted to 4.32%; in test [2] it was 3.75%; in test [3], 4.43%.
For `Cc1noc(C)c1-c1cccc(CNCc2ccc(-c3ccc(-c4nc5cc(C(F)(F)F)ccc5[nH]4)cc3)cc2)c1`, the inhibition in test [1] stood at 5.36%; in test [2] it was 4.54%; in test [3], 4.2%.
Consider `Cc1nc(NCCc2c[nH]cn2)cc(NCc2ccccc2)n1`, for which the inhibition is 3.83% in test [1], 3.44% in test [2] and 3.61% in test [3].
The corresponding values for `Cc1cc(NC(=O)c2ccc(-c3ccccc3)cc2)no1` are 4.35%, 3.79% and 4.2%.
For `Cc1[nH]c(C)c(-c2ccc(OCc3ccccc3)cc2)c(=O)c1Br`, in that order: 5.62%, 1.22% and -2.04%.
`O=C(Nc1cccc(-c2ccc(-c3nc4cc(F)ccc4[nH]3)s2)c1)c1ccncc1`: the inhibition in test [1] came out at 6.59%; in test [2], 5.83%; in test [3], 3.32%.
As to `NC1CCN(Cc2ccc(-c3ccc(-c4nc5ccccc5[nH]4)s3)cc2)C1` (stereo not drawn), the inhibition in test [1] is 3.97%; in test [2], 1.77%; in test [3], 3.21%.
For `COc1cc(OC)cc(-c2nnc(Sc3ccc(C#N)c([N+](=O)[O-])c3)n2C)c1`, in that order: 9.51%, 6.92% and 5.47%.
As to `Cc1cccc2nc(-c3ccc(-c4ccc(CNCCNC(=O)c5ccnn5C)cc4)cc3)[nH]c12`, the values for the inhibition in test [1], in test [2] and in test [3] were -0.55%, 1.46% and -2.49%, respectively.
For `CS(=O)(=O)CCNc1nccc(N2CCc3ncnc(Nc4ccc(OCc5cccc(F)c5)c(Cl)c4)c3C2)n1`, in that order: -1.94%, -1.97% and -1.99%.
